Source: PubChem BioAssay (NCI)
This is part of a sample that, as a whole, favours compounds with a hit. Of some 79,000 tested, about 15% had one in any assay. The source made the active and inactive calls. No stated cut-off is given here; in the data, active means growth inhibition above about 70%; inactive means the rest.

Assays:
[1] = NCI Yeast Anticancer Drug Screen. Data for the rad52 strain (AID 147);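 further: 0% = growth of vehicle-treated control cultures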; settings: S. cerevisiae rad52 mutant growth inhibition, stronger effect = higher value
How it was run: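 Screen used a yeast mutant impaired in DNA repair. After compound exposure, growth was measured. Values reflect inhibition compared with vehicle-treated cells.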

[2] = NCI Yeast Anticancer Drug Screen. Data for the wt1 strain (AID 149);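 further: 0% = growth of vehicle-treated wt1 cultures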; settings: S. cerevisiae wt1 strain (SPY 50644) growth inhibition, stronger effect = higher value
How it was run: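 Using yeast strain wt1, compound-induced growth inhibition was determined against vehicle-treated cultures.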

[3] = NCI Yeast Anticancer Drug Screen. Data for the rad50EPP+ strain (AID 151);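 further: 0% = growth of vehicle-treated control cultures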; settings: S. cerevisiae rad50 mutant strain, stronger effect = higher value
How it was run: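 Exposing the rad50EPP+ strain to each compound, growth was compared with vehicle-only cultures to give inhibition.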

[4] = NCI Yeast Anticancer Drug Screen. Data for the mgt1 strain (AID 153); settings: S. cerevisiae mgt1 mutant growth inhibition, stronger effect = higher value
How it was run: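 Genetically defined yeast (mgt1) treated with compound; inhibition of growth expressed against vehicle-treated controls.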

[5] = NCI Yeast Anticancer Drug Screen. Data for the rad50 strain (AID 155);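 further: 0% = growth of vehicle-only cultures of the same strain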; settings: S. cerevisiae rad50 strain growth inhibition, stronger effect = higher value
How it was run: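 Relative growth inhibition (compound vs vehicle) was measured in yeast with a defined repair-gene alteration.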

[6] = NCI Yeast Anticancer Drug Screen. Data for the mec2-1 strain (AID 157); settings: S. cerevisiae mec2-1 strain, stronger effect = higher value
How it was run: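 Readout is yeast growth inhibition, normalised to vehicle-treated controls, in the mec2-1 strain exposed to compound.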

[7] = NCI Yeast Anticancer Drug Screen. Data for the rad14 strain (AID 159);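 further: 0% = growth of vehicle-treated control cultures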; settings: S. cerevisiae rad14 strain growth inhibition, stronger effect = higher value
How it was run: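 Screen for anticancer potential: a yeast strain altered in DNA damage repair is grown with compound, and reduced growth is quantified against vehicle controls.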

[8] = NCI Yeast Anticancer Drug Screen. Data for the sgs1 mgt1 strain (AID 161);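 further: 0% = growth of cultures given vehicle only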; settings: S. cerevisiae sgs1 mgt1 strain, stronger effect = higher value
How it was run: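 Percent growth inhibition was derived by comparing compound-exposed mutant yeast with vehicle-exposed cultures. The strain carries alterations in DNA damage repair.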

[9] = NCI Yeast Anticancer Drug Screen. Data for the CLN2oe strain (AID 163);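 further: 0% = growth of vehicle-only control cultures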; settings: S. cerevisiae CLN2oe strain, stronger effect = higher value
How it was run: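 Values reflect how much compound exposure reduced yeast growth, referenced to vehicle-exposed cells. Assay organism is a strain with a defined genetic change affecting cell-cycle control.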

[10] = NCI Yeast Anticancer Drug Screen. Data for the cln2 rad14 strain (AID 165);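 further: 0% = growth equal to vehicle treated cultures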; settings: S. cerevisiae cln2 rad14 strain, stronger effect = higher value
How it was run: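 Relative to vehicle controls, growth inhibition of compound-treated cln2 rad14 yeast was recorded.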

[11] = NCI Yeast Anticancer Drug Screen. Data for the bub3 strain (AID 167); settings: S. cerevisiae bub3 mutant strain, stronger effect = higher value
How it was run: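 Screening used yeast with an engineered genetic alteration affecting cell cycle control. Compound-exposed cultures were compared with vehicle cultures, and reduced growth was taken as inhibition.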

[12] = NCI Yeast Anticancer Drug Screen. Data for the mlh1 strain (AID 171);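 further: 0% = growth of vehicle-treated control cultures of the same strain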; settings: S. cerevisiae mlh1 strain growth inhibition, stronger effect = higher value
How it was run: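 Steps: expose the defined-mutant yeast strain to compound; expose a parallel culture to vehicle; measure growth; express compound effect as inhibition relative to the vehicle culture.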

[13] = NCI Yeast Anticancer Drug Screen. Data for the sgs1 strain (AID 173);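 further: 0% = growth of vehicle-only control cultures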; settings: S. cerevisiae sgs1 mutant, stronger effect = higher value
How it was run: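 Treat defined-mutant yeast with compound; measure growth; calculate inhibition relative to vehicle-treated cells.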

[14] = NCI Yeast Anticancer Drug Screen. Data for the mlh1 rad18 strain (AID 175); settings: S. cerevisiae mlh1 rad18 strain growth inhibition, stronger effect = higher value
How it was run: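 Test agents were incubated with a yeast strain of defined genotype (DNA damage repair defect). Inhibition of growth was derived by comparison with vehicle-exposed cultures.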

[15] = NCI Yeast Anticancer Drug Screen. Data for the rad18 strain (AID 177); settings: S. cerevisiae rad18 mutant growth inhibition, stronger effect = higher value
How it was run: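 A genetically defined yeast mutant impaired in DNA damage repair was treated with test compounds, then its growth was measured against cultures receiving vehicle alone.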

[16] = NCI Yeast Anticancer Drug Screen. Data for the wt2 strain (AID 169);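 further: 0% = growth of vehicle-treated yeast cultures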; settings: S. cerevisiae wt2 strain growth inhibition, stronger effect = higher value
How it was run: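 Values express reduction in yeast growth under compound treatment, referenced to vehicle-treated cells.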

[17] = at 5.0 µM (retest, dose inferred, filed as 0.5)
[18] = at 50.0 µM (retest, dose inferred, filed as 5.0)

Measured: growth inhibition

O=[N+]([O-])c1cccc2nc3ccccc3c(NCCC[N+]3([O-])CCCCC3)c12
active: [1]; at 11.0 µM 80% | [1]; at 33.0 µM 90% | [1]; at 100.0 µM 94% | [3]; at 11.0 µM 77% | [3]; at 33.0 µM 93% | [3]; at 100.0 µM 96% | [5]; at 33.0 µM 82% | [5]; [18] 93% | [5]; at 50.0 µM 81.3% | [5]; at 100.0 µM 91% | [6]; at 33.0 µM 86% | [6]; [18] 98% | [6]; at 50.0 µM 96% | [6]; at 100.0 µM 96% | [7]; at 11.0 µM 86% | [7]; at 33.0 µM 95% | [7]; at 100.0 µM 98% | [8]; [17] 78% | [8]; [18] 96% | [8]; at 50.0 µM 93.5% | [9]; at 33.0 µM 85% | [9]; at 100.0 µM 94% | [10]; [17] 95% | [10]; [18] 98% | [10]; at 50.0 µM 97.1% | [11]; at 33.0 µM 82% | [11]; [18] 86% | [11]; at 100.0 µM 87% | [13]; at 3.7 µM 70% | [13]; at 11.0 µM 84% | [13]; at 33.0 µM 91% | [13]; at 100.0 µM 93% | [14]; [17] 84% | [14]; [18] 98% | [14]; at 50.0 µM 94.4% | [15]; at 1.2 µM 93% | [15]; at 3.7 µM 95% | [15]; at 11.0 µM 96% | [15]; at 33.0 µM 96% | [15]; at 100.0 µM 96%
inactive: [1]; at 1.2 µM 20% | [1]; at 3.7 µM 47% | [2]; at 1.2 µM 1% | [2]; at 3.7 µM 2% | [2]; at 11.0 µM 4% | [2]; at 33.0 µM 15% | [2]; at 100.0 µM 46% | [3]; at 1.2 µM 10% | [3]; at 3.7 µM 36% | [4]; at 1.2 µM 0% | [4]; at 3.7 µM 1% | [4]; at 11.0 µM 5% | [4]; at 33.0 µM 7% | [4]; at 100.0 µM 56% | [5]; at 1.2 µM 4% | [5]; at 3.7 µM 16% | [5]; [17] 67% | [5]; at 11.0 µM 47% | [6]; at 1.2 µM 1% | [6]; at 3.7 µM 8% | [6]; [17] 39% | [6]; at 11.0 µM 35% | [7]; at 1.2 µM 6% | [7]; at 3.7 µM 28% | [9]; at 1.2 µM -2% | [9]; at 3.7 µM -5% | [9]; at 11.0 µM 46% | [11]; at 1.2 µM -13% | [11]; at 3.7 µM -8% | [11]; [17] -4% | [11]; at 11.0 µM 34% | [11]; at 50.0 µM 38.7% | [12]; at 1.2 µM 0% | [12]; at 3.7 µM 2% | [12]; at 11.0 µM 8% | [12]; at 33.0 µM 28% | [12]; at 100.0 µM 66% | [13]; at 1.2 µM 40%

Cc1cccc(C(C)(C)C)c1NC(=O)C(C#N)C1=C(Cl)C(=O)c2ccccc2C1=O (stereo unspecified)
active: [1]; at 33.0 µM 97% | [1]; at 100.0 µM 98% | [2]; at 33.0 µM 98% | [2]; at 100.0 µM 98% | [3]; at 11.0 µM 99% | [3]; at 33.0 µM 99% | [3]; at 100.0 µM 98% | [4]; at 33.0 µM 98% | [4]; at 100.0 µM 97% | [5]; at 11.0 µM 70% | [5]; at 33.0 µM 98% | [5]; [18] 97% | [5]; at 50.0 µM 91% | [5]; at 100.0 µM 96% | [6]; at 11.0 µM 95% | [6]; at 33.0 µM 95% | [6]; [18] 98% | [6]; at 50.0 µM 90.5% | [6]; at 100.0 µM 97% | [7]; at 11.0 µM 76% | [7]; at 33.0 µM 98% | [7]; at 100.0 µM 97% | [8]; [18] 98% | [8]; at 50.0 µM 89.5% | [10]; [18] 97% | [10]; at 50.0 µM 88.7% | [11]; at 11.0 µM 76% | [11]; at 33.0 µM 98% | [11]; [18] 98% | [11]; at 50.0 µM 92.3% | [11]; at 100.0 µM 96% | [16]; at 11.0 µM 74% | [16]; at 33.0 µM 97% | [16]; at 100.0 µM 94% | [12]; at 33.0 µM 99% | [12]; at 100.0 µM 98% | [14]; [18] 97% | [14]; at 50.0 µM 89.5% | [15]; at 33.0 µM 98% | [15]; at 100.0 µM 97%
inactive: [1]; at 1.2 µM 6% | [1]; at 3.7 µM 36% | [1]; at 11.0 µM 52% | [2]; at 1.2 µM -10% | [2]; at 3.7 µM 10% | [2]; at 11.0 µM 21% | [3]; at 1.2 µM 14% | [3]; at 3.7 µM 67% | [4]; at 1.2 µM 19% | [4]; at 3.7 µM 32% | [4]; at 11.0 µM 49% | [5]; at 1.2 µM 4% | [5]; at 3.7 µM 24% | [5]; [17] -1% | [6]; at 1.2 µM 14% | [6]; at 3.7 µM 46% | [6]; [17] -4% | [7]; at 1.2 µM 4% | [7]; at 3.7 µM 16% | [8]; [17] 46% | [10]; [17] 19% | [11]; at 1.2 µM 14% | [11]; at 3.7 µM 11% | [11]; [17] 39% | [16]; at 1.2 µM -21% | [16]; at 3.7 µM 6% | [12]; at 1.2 µM 17% | [12]; at 3.7 µM 22% | [12]; at 11.0 µM 56% | [14]; [17] 11% | [15]; at 1.2 µM -6% | [15]; at 3.7 µM 34% | [15]; at 11.0 µM 59%
